{"source": "PubChem BioAssay (EPA / NIEHS)", "note": "Where “and” joins values, the source holds several entries; their conditions need not be identical. Identical values can stand only once. Results filed as inconclusive are left out. Where a structure was tested more than once in an assay, its records may differ in their call. Calls of active or inactive are those of the source. How the source made its calls: active means hit-call score of the fitted dose curve at least 0.9, where 1 is the maximum; inconclusive means response in the unintended direction; inactive means score below 0.9.", "data": [{"target": "Peroxisome proliferator-activated receptor gamma (Homo sapiens) (UniProt P37231)", "sequence (P37231 whole entry, looked up)": "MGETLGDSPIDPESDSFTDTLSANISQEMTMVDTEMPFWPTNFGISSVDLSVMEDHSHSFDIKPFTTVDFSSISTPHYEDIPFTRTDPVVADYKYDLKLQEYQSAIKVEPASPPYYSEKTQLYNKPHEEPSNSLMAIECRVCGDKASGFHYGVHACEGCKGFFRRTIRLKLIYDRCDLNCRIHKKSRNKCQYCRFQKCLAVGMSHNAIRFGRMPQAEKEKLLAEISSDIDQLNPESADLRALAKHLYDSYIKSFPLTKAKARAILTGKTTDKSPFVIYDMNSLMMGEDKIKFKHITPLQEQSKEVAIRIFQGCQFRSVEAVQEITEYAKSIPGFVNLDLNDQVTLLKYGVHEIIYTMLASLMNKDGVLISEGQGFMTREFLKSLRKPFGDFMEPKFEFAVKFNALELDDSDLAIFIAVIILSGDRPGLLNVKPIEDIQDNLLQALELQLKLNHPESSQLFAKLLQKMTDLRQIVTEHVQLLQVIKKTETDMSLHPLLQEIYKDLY", "test": "NVS_NR_hPPARg: NovaScreen (NVS) Nuclear Receptor Binding Assay for human Peroxisome Proliferator-activated Receptor gamma (PPARg) (AID 2283370)", "how_it_was_run": "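Cell-free fluorescence polarization binding to human PPARg protein, read 2 h after dosing. Primary screen in duplicate at 25 uM, actives followed in concentration series; loss of signal relative to DMSO scored.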", "values": [{"compound": "CCCCC(CC)COC(=O)CCCCC(=O)OCc1ccccc1", "note": "(stereo unspecified)", "outcome": "inactive"}, {"compound": "O=C(O)c1ccccc1C(c1ccc(O)cc1)c1ccc(O)cc1", "outcome": "inactive"}, {"compound": "c1ccc2cc3c(ccc4ccccc43)cc2c1", "outcome": "inactive"}, {"compound": "O=[N+]([O-])c1ccc(O)cc1", "outcome": "inactive"}, {"compound": "Cc1cc(CCN2CCN(c3nsc4ccccc34)CC2)cc2c1NC(=O)CC2(C)C", "outcome": "inactive"}, {"compound": "CN1CCN(c2ccccc2/C=C2\\SCCN(c3ccc(Cl)c(Cl)c3)C2=O)CC1", "outcome": "inactive"}, {"compound": "CN1CCC[C@H]1c1cccnc1", "outcome": "inactive"}, {"compound": "CCN(CC)CCNc1ccc(CNC=O)c2sc3ccc(OC)cc3c(=O)c12", "outcome": "inactive"}, {"compound": "CCCOc1sc(C(=O)N2CCC(c3cc(CN)ccc3F)CC2)c(C)c1Br", "outcome": "inactive"}, {"compound": "CCOC(=O)CC(O)(CC(=O)OCC)C(=O)OCC", "outcome": "inactive"}, {"compound": "COCC(C)OCC(C)O", "note": "(stereo unspecified)", "outcome": "inactive"}, {"compound": "Cc1cc(C)c(O)c(C)c1", "outcome": "inactive"}, {"compound": "O=c1c(-c2ccc(O)cc2)coc2cc(O)ccc12", "outcome": "inactive"}, {"compound": "CC1=C(/C=C/C(C)=C/C=C/C(C)=C/C(=O)O)C(C)(C)CCC1", "outcome": "inactive"}, {"compound": "CCc1nn(C2CCCCC2)c2cc(C3(C#N)CCC(C(=O)O)CC3)ccc12", "note": "(stereo unspecified)", "outcome": "inactive"}, {"compound": "CN(C)C=O", "outcome": "inactive"}]}, {"target": "human Serotonin Transporter (SERT), SLC6A4 (gene 6532) (UniProt P31645)", "sequence (P31645 whole entry, looked up)": "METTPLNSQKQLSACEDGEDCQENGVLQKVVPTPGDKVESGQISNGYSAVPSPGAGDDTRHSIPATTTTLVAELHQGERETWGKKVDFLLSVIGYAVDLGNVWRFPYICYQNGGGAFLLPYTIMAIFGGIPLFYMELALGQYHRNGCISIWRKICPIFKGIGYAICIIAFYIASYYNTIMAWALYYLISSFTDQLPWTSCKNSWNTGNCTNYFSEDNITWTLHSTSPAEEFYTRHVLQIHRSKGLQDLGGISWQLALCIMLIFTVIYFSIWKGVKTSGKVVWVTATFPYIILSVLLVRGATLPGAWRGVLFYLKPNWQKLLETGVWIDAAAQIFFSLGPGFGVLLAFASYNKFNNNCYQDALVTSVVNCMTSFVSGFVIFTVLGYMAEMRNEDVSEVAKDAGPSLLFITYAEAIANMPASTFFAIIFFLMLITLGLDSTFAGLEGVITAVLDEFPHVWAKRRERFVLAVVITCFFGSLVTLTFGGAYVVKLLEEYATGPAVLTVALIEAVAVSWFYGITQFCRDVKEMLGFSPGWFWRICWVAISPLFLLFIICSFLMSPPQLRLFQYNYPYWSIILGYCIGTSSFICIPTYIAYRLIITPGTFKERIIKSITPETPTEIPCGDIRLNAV", "test": "NVS_TR_hSERT: NovaScreen (NVS) Transporter Assay for human Serotonin Transporter (SERT) (AID 2283372)", "how_it_was_run": "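Radioligand binding to native SERT in human platelet membranes, read by filter-based scintillation counting 1 h after dosing. Primary screen in duplicate at 25 uM; actives followed up in concentration series; loss of signal versus DMSO baseline.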", "values": [{"compound": "CCN(CC)CCNc1ccc(CNC=O)c2sc3ccc(OC)cc3c(=O)c12", "outcome": "inactive"}, {"compound": "COCC(C)OCC(C)O", "note": "(stereo unspecified)", "outcome": "inactive"}, {"compound": "NC(=O)N(O)[C@@H]1C=C[C@H](Oc2cccc(Oc3ccc(F)cc3)c2)C1", "outcome": "inactive"}]}, {"tested_on": "rat Norepinephrine Transporter (NET), gene 83511", "test": "NVS_TR_rNET: NovaScreen (NVS) Transporter Assay for rat Norepinephrine Transporter (NET) (AID 2283373)", "how_it_was_run": "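Rat forebrain membranes; radioligand binding measured by filter-based scintillation counting 1 hour after dosing. Loss of specific binding versus DMSO baseline scored; primary screen in duplicate at 25 uM, actives followed up in concentration series.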", "values": [{"compound": "CCN(CC)CCNc1ccc(CNC=O)c2sc3ccc(OC)cc3c(=O)c12", "outcome": "inactive"}, {"compound": "CC(=O)NC1(c2cccc(F)c2)CCN(CC[C@@]2(c3ccc(Cl)c(Cl)c3)CN(c3ccccc3)C(=O)CO2)CC1", "AC50": "9.66 µM (active)"}, {"compound": "NC(=O)N(O)[C@@H]1C=C[C@H](Oc2cccc(Oc3ccc(F)cc3)c2)C1", "outcome": "inactive"}]}, {"target": "human Dopamine Transporter (DAT), SLC6A3 (gene 6531) (UniProt Q01959)", "sequence (Q01959 whole entry, looked up)": "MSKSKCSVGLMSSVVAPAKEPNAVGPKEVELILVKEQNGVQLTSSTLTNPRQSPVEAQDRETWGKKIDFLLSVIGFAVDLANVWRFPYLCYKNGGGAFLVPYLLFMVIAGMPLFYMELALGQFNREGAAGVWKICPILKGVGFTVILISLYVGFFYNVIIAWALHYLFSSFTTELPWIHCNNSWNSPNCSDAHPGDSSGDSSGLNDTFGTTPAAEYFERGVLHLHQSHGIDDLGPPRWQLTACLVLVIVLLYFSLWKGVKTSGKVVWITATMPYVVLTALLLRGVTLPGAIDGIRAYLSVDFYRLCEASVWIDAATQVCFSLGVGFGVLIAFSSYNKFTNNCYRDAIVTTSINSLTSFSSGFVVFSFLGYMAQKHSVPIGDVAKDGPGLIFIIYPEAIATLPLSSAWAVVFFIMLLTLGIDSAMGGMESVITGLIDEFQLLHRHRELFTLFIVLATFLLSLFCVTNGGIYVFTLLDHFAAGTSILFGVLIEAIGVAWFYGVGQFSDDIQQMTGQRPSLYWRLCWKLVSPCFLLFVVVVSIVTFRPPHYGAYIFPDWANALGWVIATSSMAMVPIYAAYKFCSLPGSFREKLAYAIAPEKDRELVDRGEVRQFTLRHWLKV", "test": "NVS_TR_hDAT: NovaScreen (NVS) Transporter Assay for human Dopamine Transporter (DAT) (AID 2283374);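 further: activity means loss of bound radioligand signal relative to DMSO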", "how_it_was_run": "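Test chemicals were first screened in duplicate at 25 uM, with actives retested as concentration series. Displacement of a specific radioligand from cell-free human dopamine transporter was measured after 1 h by filtration and scintillation counting.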", "values": [{"compound": "CCCCCCCCCCCCCC[N+](C)(C)C", "AC50": "4.13 µM (active)"}, {"compound": "CCN(CC)CCNc1ccc(CNC=O)c2sc3ccc(OC)cc3c(=O)c12", "AC50": "12.8 µM (active)"}, {"compound": "CCCOc1sc(C(=O)N2CCC(c3cc(CN)ccc3F)CC2)c(C)c1Br", "AC50": "1.19 µM (active)"}, {"compound": "CC(=O)NC1(c2cccc(F)c2)CCN(CC[C@@]2(c3ccc(Cl)c(Cl)c3)CN(c3ccccc3)C(=O)CO2)CC1", "AC50": "9.61 µM (active)"}, {"compound": "CC1=C(/C=C/C(C)=C/C=C/C(C)=C/C(=O)O)C(C)(C)CCC1", "AC50": "6.66 µM (active)"}, {"compound": "NC(=O)N(O)[C@@H]1C=C[C@H](Oc2cccc(Oc3ccc(F)cc3)c2)C1", "AC50": "0.489 µM (active)"}, {"compound": "CC(C)CCCCCCOC(=O)CCCCC(=O)OCCCCCCC(C)C", "outcome": "inactive"}]}, {"target": "mouse Estrogen Receptor alpha (Era), Esr1 (gene 13982) (UniProt P19785)", "sequence (P19785 whole entry, looked up)": "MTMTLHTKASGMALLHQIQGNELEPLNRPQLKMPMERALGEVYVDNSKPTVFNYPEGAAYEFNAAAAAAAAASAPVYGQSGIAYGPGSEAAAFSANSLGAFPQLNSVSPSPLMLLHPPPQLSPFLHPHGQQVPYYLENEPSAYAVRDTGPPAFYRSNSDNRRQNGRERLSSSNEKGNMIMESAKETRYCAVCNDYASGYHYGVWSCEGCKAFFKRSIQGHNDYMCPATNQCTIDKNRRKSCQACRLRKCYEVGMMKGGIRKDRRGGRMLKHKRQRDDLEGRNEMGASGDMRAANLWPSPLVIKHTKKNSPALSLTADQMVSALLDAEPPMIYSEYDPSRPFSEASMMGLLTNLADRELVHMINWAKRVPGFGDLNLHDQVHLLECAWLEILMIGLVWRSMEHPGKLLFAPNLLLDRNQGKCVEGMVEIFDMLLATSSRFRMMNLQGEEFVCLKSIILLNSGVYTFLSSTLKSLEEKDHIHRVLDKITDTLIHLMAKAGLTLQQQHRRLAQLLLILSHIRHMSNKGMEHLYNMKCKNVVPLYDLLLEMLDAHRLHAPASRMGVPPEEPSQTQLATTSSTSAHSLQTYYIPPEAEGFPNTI", "test": "NVS_NR_mERa: NovaScreen (NVS) Nuclear Receptor Binding Assay for mouse Estrogen Receptor alpha (Era) (AID 2283378)", "how_it_was_run": "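Cell-free radioligand competitive displacement binding, read by filter-based scintillation counting 18 h after dosing. Primary screen run in duplicate at 25 uM, actives retested in concentration series; loss of signal versus DMSO.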", "values": [{"compound": "O=C1OC2(c3ccccc31)c1cc(Br)c(O)c(Br)c1Oc1c2cc(Br)c(O)c1Br", "outcome": "inactive"}, {"compound": "C=C(C)C(=O)OCCC(F)(F)C(F)(F)C(F)(F)C(F)(F)C(F)(F)C(F)(F)F", "outcome": "inactive"}, {"compound": "CCCCCCCCCCCCCC[N+](C)(C)C", "AC50": "14.3 µM (active)"}, {"compound": "CCCCCCCCCCCCN1CCCC1=O", "outcome": "inactive"}, {"compound": "O=C(O)c1ccccc1C(c1ccc(O)cc1)c1ccc(O)cc1", "AC50": "7.92 µM (active) and 7.1 µM (active)", "outcome": "inactive"}, {"compound": "c1ccc2cc3c(ccc4ccccc43)cc2c1", "outcome": "inactive"}, {"compound": "O=[N+]([O-])c1ccc(O)cc1", "outcome": "inactive"}, {"compound": "OCCC(F)(F)C(F)(F)C(F)(F)C(F)(F)C(F)(F)C(F)(F)C(F)(F)C(F)(F)F", "outcome": "inactive"}, {"compound": "OC1CCCCC1", "outcome": "inactive"}, {"compound": "CCN(CC)CCNc1ccc(CNC=O)c2sc3ccc(OC)cc3c(=O)c12", "AC50": "1.37 µM (active)"}, {"compound": "CCCOc1sc(C(=O)N2CCC(c3cc(CN)ccc3F)CC2)c(C)c1Br", "AC50": "5.52 µM (active)"}, {"compound": "CC(=O)NC1(c2cccc(F)c2)CCN(CC[C@@]2(c3ccc(Cl)c(Cl)c3)CN(c3ccccc3)C(=O)CO2)CC1", "outcome": "inactive"}, {"compound": "O=c1c(-c2ccc(O)cc2)coc2cc(O)ccc12", "AC50": "421 nM (active) [middle of 4 runs]"}, {"compound": "CCc1nn(C2CCCCC2)c2cc(C3(C#N)CCC(C(=O)O)CC3)ccc12", "note": "(stereo unspecified)", "outcome": "inactive"}, {"compound": "CCC(C)(C)C1CCC(O)CC1", "note": "(stereo unspecified)", "AC50": "6.46 µM (active)", "outcome": "inactive"}]}]}
